Hits are enriched below; roughly 2.9% of the tested compounds scored in any of these assays.
ERa SRC1 inh – blocks coactivator binding to human estrogen receptor alpha. P03372. TR-FRET ER-alpha LBD / SRC-1 peptide, estradiol-bound. inhibition, % at 25.6 µM. 86,000 tested, 1.7% active. AID 629; in the data active means inhibition above about 50%;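 further: 0% = receptor plus peptide control and 100% = peptide only without receptor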
ERa SRC1 pot – enhances coactivator binding to human estrogen receptor alpha. TR-FRET ERalpha-LBD/SRC-Cy5 coactivator binding, 2 h; 100 = basal binding, no effect. coactivator binding (% of control), % at 25.6 µM. 86,000 tested, 1.3% active. P03372; in the data active means activity above about 200%;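 further: binding measured in presence of low estradiol as agonist stimulus; 0% = peptide alone without receptor and 100% = receptor with peptide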
ERb SRC1 inh – blocks coactivator binding to human estrogen receptor beta; Q92731; 86,000 tested, 1.3% active; TR-FRET ER-beta LBD / SRC1-Cy5 peptide binding; receptor agonist-loaded with 1 µM estradiol; inhibition, % at 25.6 µM;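 active means compounds whose percent inhibition of the receptor-coactivator binding signal exceeds about 50% in the single-dose screen, limit read from the data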;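 further: 0% = receptor plus peptide wells without compound and 100% = peptide-only wells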
Target sequence (Q92731 whole entry, looked up, the tested form may be a part): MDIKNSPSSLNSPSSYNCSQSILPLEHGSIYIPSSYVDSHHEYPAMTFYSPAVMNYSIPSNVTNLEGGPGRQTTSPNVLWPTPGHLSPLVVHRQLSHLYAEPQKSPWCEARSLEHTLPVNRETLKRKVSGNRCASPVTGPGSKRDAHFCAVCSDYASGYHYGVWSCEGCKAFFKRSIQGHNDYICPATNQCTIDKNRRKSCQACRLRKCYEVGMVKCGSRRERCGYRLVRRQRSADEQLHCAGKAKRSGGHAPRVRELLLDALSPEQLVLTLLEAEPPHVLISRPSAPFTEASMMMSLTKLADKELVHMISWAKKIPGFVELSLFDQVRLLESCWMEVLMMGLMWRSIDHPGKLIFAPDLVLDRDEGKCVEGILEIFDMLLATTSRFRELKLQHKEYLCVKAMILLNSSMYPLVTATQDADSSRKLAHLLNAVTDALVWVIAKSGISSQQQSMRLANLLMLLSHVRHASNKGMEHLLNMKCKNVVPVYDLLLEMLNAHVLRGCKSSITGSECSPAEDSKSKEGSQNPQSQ
F-actin modifier – modifiers of cytoskeleton assembly; inhibition, % at 2 µM; 91,000 tested, 0.18% active; HUVEC TNFa F-actin phalloidin imaging, high content;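 active means inhibition above the batch mean plus 3 SD and confirmed as a hit by visual image inspection, cut at about 30% in these data, passing the limit was not always enough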
E-sel TNF inh – blocks E-selectin expression induced by TNF alpha. HUVEC TNFa-induced E-selectin immunofluorescence, high content. inhibition, % at 2 µM. 120,000 tested, 0.71% active;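 active means inhibition above the batch mean plus 3 SD, and confirmed as a hit on visual image review, cut at about 43% in these data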;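 further: 0% = TNF-stimulated DMSO wells and 100% = unstimulated control wells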
Calb biofilm kill – kills Candida albicans biofilms; inhibition, % at 6 µM; 85,000 tested, 0.14% active; C. albicans biofilm + clotrimazole, Alamar Blue;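 active means inhibition above 20%; inactive means inhibition below 20%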;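 further: preformed 24 hr biofilms exposed to compound for 48 hr; 0% = biofilm without compound and 100% = blank killed by clotrimazole plus chlorhexidine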
Starred values were filed as active, the others as inactive; / = not tested or not shown; [ ] = dose if it differs, or a comment.

SMILES	ERa SRC1 inh	ERa SRC1 pot	ERb SRC1 inh	F-actin modifier	E-sel TNF inh	Calb biofilm kill
COc1ccc(NC(=O)CN(C)CC(=O)Nc2ccccc2SC)cc1	/	/	/	/	70*	/
O=C(NCC1CCCO1)C1CC(=O)N(C2CCCC2)C1 (stereo not given)	3	90	-10	-2	17	5
CCc1nnc(NC(=O)CSc2nnc(COc3cccc(C)c3)o2)s1	2	92	10	-15	/	6
O=C1c2oc3ccccc3c(=O)c2C(c2cccc(O)c2)N1CCCN1CCOCC1 (stereo not given)	-1	135	5	18	3	4
CC(=O)N1CCN(c2ccccc2NC(=O)c2cc(Br)ccc2Cl)CC1	3	65	-1	0	-21	10
CC(=O)CCc1c(C)c2cccc(C)c2[nH]c1=O	4	95	82*[fluorescence artefact?]	/	/	7
COc1ccc(NC(=O)C2CCN(Cc3cnn(-c4ccccc4)c3-n3cccc3)CC2)cc1OC	-6	108	7	17	3	11
COc1ccc(/C=C(\C#N)C(=O)OCC(=O)Nc2ccc(-c3nc4ccc(C)cc4s3)cc2)cc1	/	/	/	/	1	/
CCN(CC)CCNC(=O)c1c(O)c2cc(OC)c(OC)cc2[nH]c1=O	16	73	9	/	/	12
COc1ccc(N2CSC3=C(C#N)C(c4cc(OC)ccc4OC)CC(=O)N3C2)c(OC)c1 (stereo not given)	-9	84	15	10	/	11
Cc1cc(=O)n2nc(-c3ccccc3)sc2c1C#N	-2	107	8	/	95*	8
COc1ccc2c(c1OC)C(=O)N1N=C(c3ccc(Cl)cc3)CC21 (stereo not given)	/	/	/	/	-39	/
CN(Cc1ccccc1)C(=O)c1cc(-c2ccc(Br)cc2)on1	1	114	-2	/	100*	9
Cc1cc(C)n(-c2ccc(C(=O)OCC(=O)c3ccc(Br)s3)cc2)n1	2	207*	5	21	12	6
Cc1nc2ccccc2n2c(O)c(CC(=O)O)cc12	41	55	58*[fluorescence artefact?]	/	-31	3
CCC(C)n1c(C)nc2c(c1=O)c1nc3ccccc3nc1n2-c1ccc2c(c1)OCCO2 (stereo not given)	44	256*[fluorescence artefact?]	31	/	/	8
CCCCOC(=O)CSc1nc(N)c(C#N)c(-c2ccc(OCC)cc2)c1C#N	51*[fluorescence artefact?]	215*[fluorescence artefact?]	76*[fluorescence artefact?]	20	22	9
CCCNC(=O)N1CCN(S(=O)(=O)c2ccc(C)cc2)CC1	-6	139	-3	35	1	9
N#CCCN(C(=O)CSc1nc(-c2ccccc2)cn1N)c1ccc(F)cc1	-5	102	-11	/	2	-1
O=c1cc(CSc2nnc(COc3ccccc3Cl)o2)nc2sccn12	14	81	16	12	/	1
COCc1cc(=O)[nH]c(/N=C(\N)Nc2ccccc2C)n1	-10	99	-8	-4	-10	9
CN(C)S(=O)(=O)N(CC(=O)Nc1ccccc1C(F)(F)F)c1ccccc1	70*[fluorescence artefact?]	67	34	-5	-10	4
Cn1c(=O)c2c(ncn2CCCNC2=CC(C)(C)CC(=O)C2)n(C)c1=O	37	49	52*	-3	17	6
COc1ccc2nc3sc(C(=O)NCc4cccs4)c(N)c3cc2c1	54*[fluorescence artefact?]	90	19	-22	/	8
O=C(Cn1ncc(Cl)c(Cl)c1=O)N1CCOCC1	/	/	/	/	-6	/
SMILES	ERa SRC1 inh	ERa SRC1 pot	ERb SRC1 inh	F-actin modifier	E-sel TNF inh	Calb biofilm kill
Cc1cc(=O)oc2cc(OCC(=O)OCC(=O)N3CCc4ccccc43)ccc12	15	177	10	10	-14	7
Cc1nn2c(=O)cc(COC(=O)c3ccc(S(=O)(=O)N4CCCCC4)cc3)nc2s1	-4	117	-16	-2	-1	1
O=C(NCc1ccccc1)N1CCN(c2ccc(F)cc2)CC1	0	104	-2	6	-48	-2
CNc1ccc(Br)cc(C(=O)/C=C/c2ccc3c(c2)OCO3)c1=O	/	/	/	-21	/	/
COc1ccc2nc3oc(C(=O)N4CCN(c5cccc(Cl)c5)CC4)cc3cc2c1	62*[fluorescence artefact?]	113	35	-15	/	8
O=C(COC(=O)c1cccs1)NCc1ccco1	53*[fluorescence artefact?]	77	53*	/	/	6
O=C(CSc1ncnc2nc[nH]c12)Nc1ccccc1C(F)(F)F	/	/	/	14	76*	/
O=C(NCc1ccco1)c1cc(-c2ccc3c(c2)OCO3)on1	26	261*[fluorescence artefact?]	11	11	/	8
Cc1cc(C(=O)O)ccc1-n1c(C)ccc1C	57*	22	49	-13	15	-1
CCCCCNC(CC(=O)Nc1ccc(OC)cc1)C(=O)O (stereo not given)	-7	788*[fluorescence artefact?]	1	/	/	10
COc1ccc(N=C2SCC(=O)N2c2ccc(OC)cc2)cc1	-1	115	-8	-7	87*	6
CCOC(=O)c1cc2ccccc2n1CCN(CC)CC	52*	102	-6	9	-1	0
Cc1ccc(NC(=O)CC2SC(=Nc3ccc(O)cc3)NC2=O)cc1 (stereo not given)	/	/	/	/	-10	/
N#CCC(CNc1ncc(C(F)(F)F)cc1Cl)OC(=O)c1cccc(C(F)(F)F)c1 (stereo not given)	/	/	/	-15	-4	/
N=C1c2ccccc2CN1NC(=O)c1cccc(S(=O)(=O)N2CCCC2)c1	/	/	/	/	19	/
COC(=O)CSc1nc2cc(OC)ccc2cc1C#N	21	129	-2	3	30	6
CCOC(=O)CSc1nc2cc(OCC)ccc2cc1C#N	12	351*[fluorescence artefact?]	18	/	-59	5
N#Cc1cnc(SCC(=O)NNC(=O)COc2cccc3ccccc23)nc1N	/	/	/	/	-22	/
CN(CC(=O)NC1CCCCCCC1)S(=O)(=O)c1cnc[nH]1	/	/	/	/	-5	/
O=C1OCC(CO)(CO)N=C1NNc1ccccc1Cl	/	/	/	31*	-16	/
COc1ccc(-c2ccc(C#N)c(SCC(=O)Nc3sc4c(c3C#N)CCC4)n2)cc1OC	84*[fluorescence artefact?]	150	65*[fluorescence artefact?]	-30	-2	7
COc1cccc2cc(-c3cn4cccc(C)c4n3)c(=O)oc12	/	/	/	0	-38	/
O=C(NC1CCS(=O)(=O)C1)c1c(NC(=O)C2COc3ccccc3O2)sc2c1CCCC2 (stereo not given)	59*	148	32	-9	6	7
Cc1nnc(NCc2ccco2)c2ccccc12	-4	108	3	14	/	3
C=C(C)c1cccc(C(C)(C)NC(=O)Nc2ncccn2)c1	-2	105	-4	74*	-52	7
O=C(Nc1ccccc1)c1ccc(NC2CCCCC2)c(S(=O)(=O)N2CCOCC2)c1	-1	111	7	-2	-23	5
Cc1ccc(C(C)C)c(OCC(O)CN2CC(C)OC(C)C2)c1 (stereo not given)	-2	97	51*[fluorescence artefact?]	-38	2	11
c1coc(-c2nc3ccccc3nc2-c2ccco2)c1	84*[fluorescence artefact?]	28	93*[fluorescence artefact?]	/	-75	9
Cc1nn(C2CCS(=O)(=O)C2)c(Cl)c1/C=C/C(=O)OCC(=O)c1cc(C)n(-c2ccc(F)cc2)c1C (stereo not given)	/	/	/	/	16	/
